The results in this text go back to PubChem BioAssay AID651820 (National Center for Advancing Translational Sciences (NCATS), 2012).

Hit rate of the full screen: of about 340,000 compounds, about 12,000 (3.5%) were called active. Roughly 18% stayed inconclusive and do not appear here. What follows is part of a selection rich in actives, with near analogues and random picks from the rest. Values without a mark were called inactive. Calls follow the shape of the dose curve; as a rule, active = well fitted inhibition curve with a large enough effect; inconclusive = small, poorly fitted or top-dose-only effect, or another doubt; inactive = no such curve, though single readings can be large or run the other way.
% is scaled to controls: 0 for no effect and ±100 for the full control effect; potency is read from the fitted curve at half-maximal effect.

The nature of this test: qHTS Assay for Inhibitors of Hepatitis C Virus (HCV). The following applies: Huh7.5.1 HCVcc-Cre infection, luciferase reporter, 44 h; series mostly up to 41.8 µM; activity change, negative = inhibition: at the top concentration. Put shortly:
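Antiviral activity was scored by luciferase reporter output from cells infected with HCVcc-Cre (~0.5 moi) in presence of compound, 44 h infection period, cells seeded 1,000/well 4 h prior.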
For orientation: Quantitative high-throughput screening tests each substance at several concentrations.
For the compound `COc1ccc(C(=O)N2CCN(c3ncccn3)CC2)cc1S(=O)(=O)N1CCOCC1`, the “activity change, negative = inhibition” value was 0.727%. In the case of `COc1ccc(-n2nc3c(N4CCC(C(=O)NCc5ccccc5)CC4)nnc(C)c3c2C)cc1`, the “activity change, negative = inhibition” value is -12.4%. `CCOC(=O)c1ccc(NC(=O)CS(=O)(=O)c2cn(CC)c3ccccc23)cc1`: the Potency was 14.1 µM (active). On to `Cc1ccc(C(=O)NCCN2CCOCC2)cc1C`, for which the “activity change, negative = inhibition” value is 19.4%.

Take `N#Cc1cc([N+](=O)[O-])ccc1NC(=O)COC(=O)c1cnccn1`: the “activity change, negative = inhibition” value was 10.2%. Regarding `O=C(CN1C(=O)c2ccc([N+](=O)[O-])cc2C1=O)Nc1nnc(C2CC2)s1`, the “activity change, negative = inhibition” value is 33.3%. Take `CCCOc1ccc(Cc2c(O)nc(SC)[nH]c2=O)cc1C`: the “activity change, negative = inhibition” value was 15.9%. For the compound `Oc1ccc(N=Cc2c(O)ccc3ccccc23)cc1`, the “activity change, negative = inhibition” value is 12%. Regarding `COc1cccc(CC(=O)Nc2nc(-c3ccc(OC)c(OC)c3)cs2)c1`, the Potency was 12.6 µM (active).

With `COc1ccccc1OCCNc1cc(N2CCOCC2)ccc1[N+](=O)[O-]`, the Potency is 14.1 µM (active).

As for `O=C1/C(=C/c2ccc(F)cc2)SC(=S)N1CCCC(=O)N1CCCCC1CCO` (stereo unspecified), the Potency is 11.2 µM (active). On to `CC(C)(c1ccccc1)c1ccc(OCCN)cc1`, for which the “activity change, negative = inhibition” value was -16.6%. With `Cc1cc(C)c(S(=O)(=O)n2cc(C(C)C(N)C(=O)O)c3ccccc32)c(C)c1` (stereo unspecified), the “activity change, negative = inhibition” value was 20.4%. The same measure, in the same setting: the figure for `CCNC(=O)N(CC)C[C@H]1N[C@@](CC)(C(=O)OC)[C@H]2C(=O)N(Cc3ccccc3)C(=O)[C@@H]12` is 23% [at 8.37 µM]. The same measure, in the same setting: the result for `O=C1CCCC2=C1C(c1ccccc1)n1c(s/c(=C/c3cccc(F)c3)c1=O)=N2` (stereo unspecified) reads -3.9%. Same read-out and setting: the result for `CC(C)CC1NC(=O)c2cc(Cl)ccc2-n2c1nc1ccccc1c2=O` (stereo unspecified) reads 11.4%; that for `NC(=O)NC(CC(=O)NNC(=O)c1ccccn1)c1ccc(Cl)cc1` (stereo unspecified), 0.701%. Consider `CN(C)CCN(C(=O)CN1C(=O)c2ccccc2C1=O)c1nc2cc3c(cc2s1)OCCO3`, for which the “activity change, negative = inhibition” value was 12.9%. For `Cc1cc(NC(=O)CSC2=NS(=O)(=O)c3cc(Cl)ccc3N2)no1`, the “activity change, negative = inhibition” value was 1.9%.

Turning to `CCOc1cc(-c2cc(-c3ccc(OC)cc3)nc(N)c2C#N)ccc1O`, the “activity change, negative = inhibition” value was -24.5%. For `COC(=O)c1sc(NC(=O)c2ccc(OC)cc2OC)nc1C`, the “activity change, negative = inhibition” value was -8.74%. On the same count and under the same terms, the result for `COc1ccc(C)cc1NC(=O)CN1c2cccc3cccc(c23)S1(=O)=O` reads -27%. On to `CCN(CC)CCCNC(=O)c1cc2c(=O)[nH]c3ccc(C)cc3c2s1`, for which the “activity change, negative = inhibition” value was -15.9%. Same read-out and setting: the result for `Cc1cc(NC(=O)CSc2nnc(-c3ccco3)n2N)no1` reads 8.97%. As for `Cn1c(=O)[nH]c(=O)c2c1nc(N1CCN(CCO)CC1)n2CCSc1nc2ccccc2s1`, the “activity change, negative = inhibition” value was 10.5%.

On to `CC1(c2ccc(Cl)cc2Cl)NC(=O)N(CC(=O)Nc2cccnc2Cl)C1=O` (stereo unspecified), for which the “activity change, negative = inhibition” value is 0.453%. The same measure, in the same setting: the figure for `O=C(CSc1ccccc1)Nc1cccc(S(=O)(=O)N2CCOCC2)c1` is -12.6%; for `c1ccc2cc(CCCc3cc4ccccc4cn3)ncc2c1` it is -5.19%. On the same count and under the same terms, the figure for `COc1ccccc1N1CCN(c2nc(C)cc(=O)[nH]2)CC1` is 11.3%. Regarding `Cc1occc1-c1nnc(SCC(=O)NC2CCCCC2)o1`, the “activity change, negative = inhibition” value was -19.8%.

As for `O=C(COc1ccc([N+](=O)[O-])cc1Cl)Nc1ccc2[nH]c(=O)[nH]c2c1`, the “activity change, negative = inhibition” value was 1.57%.

`CN1CCc2nc(SC(C(=O)O)c3ccccc3)c(C#N)c(-c3cccs3)c2C1` (stereo unspecified): the Potency is 10 µM (active). On to `O=C(NNC(=O)C1CCN(c2ncccn2)CC1)c1ccccc1`, for which the “activity change, negative = inhibition” value is 10.3%. As for `O=C(O)C1CCN(S(=O)(=O)N2CCOCC2)CC1`, the Potency is 22.4 µM (active). For `Cn1c(N)c(C(=O)COC(=O)/C=C/c2cccc(C(F)(F)F)c2)c(=O)n(C)c1=O`, the “activity change, negative = inhibition” value is 5.92%. Consider `O=C(O)c1ccc(NN=CC2=C(N3CCOCC3)/C(=C/c3ccccc3)CC2)cc1`, for which the “activity change, negative = inhibition” value was 40.3%. Same read-out and setting: the result for `O=C(CSc1ccccn1)N1CCN(S(=O)(=O)c2ccc(Cl)cc2)CC1` reads 2.37%; that for `COCCn1c(SCc2nc3cc(OC)c(OC)cc3c(=O)[nH]2)nnc1-c1ccncc1`, 21.9%; that for `Oc1cc2c(cc1CN1CCN(c3ccccc3)CC1)OCO2`, -1.36%.

As for `Cn1c(C(=O)NCCN2CCc3ccccc3C2)cc2c(=O)[nH]c3ccccc3c21`, the “activity change, negative = inhibition” value is -20.8%. In the case of `COc1ccc(Nc2cc(Cl)ccc2C(=O)O)cn1`, the “activity change, negative = inhibition” value is 7.73%. In the case of `CN1CCN(c2ccc(NC(=O)c3cc(Cl)c4c(c3)OCCO4)cc2)CC1`, the Potency was 10 µM (active). Turning to `OC(COc1ccccc1)CN1CCN(c2cccc(Cl)c2)CC1` (stereo unspecified), the “activity change, negative = inhibition” value is 13.3%. Take `CC[C@]12c3[nH]c4ccc(Cl)cc4c3CCN1C(=O)[C@@H](CC(=O)NCCCOC)C[C@@H]2C(=O)N1CCN(C(=O)c2ccco2)CC1`: the “activity change, negative = inhibition” value is 12.8%.

Turning to `COc1ccc(/C=C/C(=O)OCC(=O)NC2CCCCCC2)cc1OC`, the “activity change, negative = inhibition” value was -10.7%. Still for that read-out and setting: the result for `COc1cccc2oc(CCc3ccccc3)cc(=O)c12` reads 8.5%; that for `O=C(COC(=O)c1cc[n+]([O-])cc1)Nc1ccc(Cl)c(C(F)(F)F)c1`, 0.896%; that for `Cc1ccc(/C=C/C(=O)OCC(=O)Nc2cccnc2Cl)cc1`, -7.92%. For the compound `O=c1[nH]c(CSc2ncc(-c3ccc(F)cc3)n2Cc2ccco2)nc2ccccc12`, the Potency was 25.1 µM (active). On to `CCOC(=O)c1c(NC(=O)CSc2cn(CC)c3ccccc23)sc2c1CCC2`, for which the “activity change, negative = inhibition” value was 5.24%. Still for that read-out and setting: the result for `COc1ccc(CC(=O)Nc2ccccc2NC(=O)c2ccco2)cc1OC` reads -1.79%; that for `NC1=NOC(=O)C1C1CCCCC1` (stereo unspecified), -2.58%. Turning to `Cc1ccc(NC(=O)c2csc3c2CCCC3)cc1`, the “activity change, negative = inhibition” value was -16.9%. `Fc1ccc2[nH]c3c(N4CCN(Cc5ccc6c(c5)OCO6)CC4)ncnc3c2c1`: the Potency was 2.51 µM (active). As for `O=C(Nc1ccc(N2CCOCC2)cc1)c1ccc(-c2ccccc2[N+](=O)[O-])o1`, the Potency was 11.2 µM (active). In the case of `COc1ccccc1OCc1ccc(C(=O)NC(C)c2ccccc2)o1` (stereo unspecified), the Potency was 7.08 µM (active). Take `CC(C=Cc1ccccc1)=NNS(=O)(=O)c1ccc([N+](=O)[O-])cc1`: the “activity change, negative = inhibition” value was -8.84%. As for `CCOc1ccc2[nH]c(C(=O)N/N=C/c3cccc(OC)c3OC)cc2c1`, the Potency was 12.6 µM (active).

For `Cn1cc(C2OC(=O)c3ccccc32)c2ccccc21` (stereo unspecified), the “activity change, negative = inhibition” value was -11.7%.

Take `CCC(=O)NC(=S)Nc1ccc(NC(=O)c2ccco2)c(Cl)c1`: the “activity change, negative = inhibition” value was -21.3%. `Cc1noc(C)c1NC(=O)Nc1cccc2c1O[C@H](CN(C)C(=O)Nc1ccccc1)[C@@H](C)CN([C@H](C)CO)C2=O`: the “activity change, negative = inhibition” value is 25.4%.
